# Screening results as filed in PubChem BioAssay.
# GPR151 activ: activators of human GPR151. PathHunter beta-arrestin GPR151 cells, luminescence. 650,000 compounds, 1% hits. Q8TDV0. activation, % at 11.2 µM; in the data active means activation above about 4.9%
# MITF primary: blocks human microphthalmia-associated transcription factor; AlphaScreen MITF homodimerization, bead proximity signal; 650,000 compounds, 0.91% hits; O75030; inhibition, % at 2.6 µM; in the data active means inhibition above about 50%
# Target sequence (O75030 whole entry, looked up): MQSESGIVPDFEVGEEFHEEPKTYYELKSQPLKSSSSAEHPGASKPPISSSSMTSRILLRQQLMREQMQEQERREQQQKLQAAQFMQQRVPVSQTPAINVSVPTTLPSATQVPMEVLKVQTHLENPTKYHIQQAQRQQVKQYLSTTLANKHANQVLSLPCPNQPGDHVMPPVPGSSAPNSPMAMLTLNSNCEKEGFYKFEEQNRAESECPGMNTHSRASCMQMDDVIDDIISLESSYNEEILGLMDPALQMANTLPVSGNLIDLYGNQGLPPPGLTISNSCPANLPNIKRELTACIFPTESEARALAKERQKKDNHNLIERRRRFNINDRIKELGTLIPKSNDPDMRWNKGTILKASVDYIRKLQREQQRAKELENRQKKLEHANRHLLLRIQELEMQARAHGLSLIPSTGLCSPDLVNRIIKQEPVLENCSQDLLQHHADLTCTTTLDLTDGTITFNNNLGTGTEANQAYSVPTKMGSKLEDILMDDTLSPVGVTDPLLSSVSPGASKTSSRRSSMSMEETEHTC
# TEAD-YAP block: TEAD-YAP interaction inhibition | inhibition, % at 9.12 µM | AID 1259422 | 640,000 compounds, 1.4% hits | HEK-TIYL cells, TEAD-Gal4/YAP UAS-luciferase luminescence; in the data active means inhibition above about 32%
# FBW7 act: human FBW7 E3 ligase activation, primary screen | 650,000 compounds, 0.13% hits | normalized activity (activation), % at 26.1 µM | AlphaScreen FBW7–phospho-cyclin E peptide binding, activator screen; in the data active means normalized activity above about 1.9%;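 further: purified mutant Fbw7 with reduced substrate affinity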
# Hits are given with their value; . = inactive. A selection: hits, their analogues and other compounds. The true share with any hit is near 3.5%.
SMILES,GPR151 activ,MITF primary,TEAD-YAP block,FBW7 act
O=C(Cc1ccccc1[N+](=O)[O-])Nc1ccc2c(c1)OCO2,.,.,.,.
COc1cc(-c2cnc3c(NCc4cccs4)nccn23)cc(OC)c1OC,.,.,38,1.9
O=C1C(C=NCc2cccnc2)=C(O)c2ccccc21,.,.,38.5,.
O=C(O)c1c[nH]c2c(Cl)c(Cl)ccc2c1=O,.,.,.,.
CCN(CC)S(=O)(=O)c1cc(C(=O)Oc2cccc(NC(=O)c3ccc([N+](=O)[O-])cc3)c2)ccc1C,.,.,36,.
CC1(C)O[C@]2(CCC3C4CC[C@H]5CCCC[C@]5(C)C4CC[C@@]32C)CN1C(=O)CSC1=NCCN1 (some centres undefined),.,.,33,.
OC(CN1CCN(c2cccnc2)CC1)Cn1nnnc1-c1ccccc1 (centres undefined),.,.,.,.
CCOc1ccc(CN2CCN(S(=O)(=O)c3ccccc3[N+](=O)[O-])CC2)cc1OC,.,.,.,.
Cc1c(C(=O)NC(C)C)sc2ncnc(N3CCN(c4ccccc4)CC3)c12,.,.,.,2.1
O=C(Nc1ccc(-c2ncnc3[nH]ccc23)cc1)C1COc2ccccc2O1 (centres undefined),.,.,52,.
Cc1ccc(Nc2nc(-c3c(C)nc4ncccn34)cs2)cc1,.,.,60,.
O=C(O)C1Nc2ccc(OC(F)(F)F)cc2C2C=CCC12 (centres undefined),.,75,.,.
CN(Cc1ccccc1)S(=O)(=O)c1cc(Br)cnc1N,.,.,.,.
O=C(O)c1ccc2c(c1)C1C=CCC1C(c1ccc([N+](=O)[O-])cc1)N2 (centres undefined),.,84.0,.,.
CCN(CC)c1nc(NCCc2ccc(O)cc2)nc(Nc2ccncn2)n1,.,.,.,.
CCN(CC)C(=O)C1CCN(Cc2ccc(C(C)C)cc2)CC1,.,.,.,.
COc1ccccc1NC(=O)CCc1nc(-c2ccc(C(C)(C)C)cc2)no1,.,.,71,.
Cc1nc(C)c(CC(=O)Nc2nc3c(s2)CCCC3)s1,.,.,40.4,.
Cc1ccc2c(c1)ncn2C1CCN(S(=O)(=O)c2ccc(F)cc2)CC1,.,.,.,.
CCOC(=O)C(C)CN1CCN(CC(C)C(=O)OCC)CC1 (centres undefined),.,.,.,.
CCc1ccccc1NC(=O)c1ccc(F)c(S(=O)(=O)N2CCN(c3ccccc3F)CC2)c1,.,.,.,.
COc1cccc(-c2cnc(NCc3cccc(Cl)c3)n2C)c1,.,.,41,.
CCOc1ccc(NC(=O)c2sc(NC(=O)C3CC3)c(C(=O)OC)c2C)cc1,.,.,.,.
O=C(O)CN1C(=O)c2cccc3c(Cl)cc(Br)c1c23,.,.,.,.
COc1ccccc1CNC(=O)CS(=O)Cc1nc(-c2ccccc2C)oc1C (centres undefined),.,.,.,2.6
SMILES,GPR151 activ,MITF primary,TEAD-YAP block,FBW7 act
CSc1ccc(-c2cc(=O)c3cc(O)ccc3o2)cc1,.,.,44.0,.
O=C(NC(=S)NCc1cccnc1)c1cc2ccccc2o1,.,.,.,.
CCc1nc(NCCCCCO)c2nnn(Cc3ccccc3)c2n1,.,.,.,.
CN1C(C(=O)c2ccccc2)=C(OC(=O)Cc2ccccc2)c2ccccc2S1(=O)=O,.,.,.,.
CN=c1scc(-c2ccccc2Br)n1/N=C/c1ccc[nH]1,.,.,88,.
COc1cc(C2CC(=O)Nc3cc4c(cc32)OCO4)cc(OC)c1OC (centres undefined),.,.,49,.
CCOC(=O)C1(NC(=S)N2CCOCC2)Sc2cc(C)ccc2NC1=O (centres undefined),.,.,52,.
CCC1(O)CC2CN(CCc3c([nH]c4ccccc34)[C@@](C(=O)OC)(c3cc4c(cc3OC)N(C)C3[C@]45CCN4CC=C[C@@](CC)([C@@H](OC(C)=O)[C@]3(O)C(=O)OC)[C@H]45)C2)C1 (some centres undefined),.,.,70,.
O=C1CCCN1CCCNc1nc(NCCCN2CCCC2=O)c2ncn(-c3ccsc3)c2n1,.,.,39,.
COCCNc1cc(-c2ccc(F)cc2)nc(-c2ccccn2)n1,.,.,74,.
CCCN(CCC)S(=O)(=O)c1ccc(C(=O)Nc2nc3c(ccc4ccccc43)s2)cc1,.,.,.,.
COc1cc(C=Nc2ccccc2C(N)=O)cc(OC)c1OC,.,.,.,.
CCN(CC)CC(=O)NC(C)c1ccccc1 (centres undefined),.,.,.,.
CC(=O)c1ccc2c(c1)C1C=CCC1C(c1ccccc1F)N2 (centres undefined),.,.,.,.
CSc1nnc(C(C)(C)C)c(=O)n1/N=C/c1ccccc1O,.,75,.,.
Cc1ccc(N(C(C)C(=O)NC2CCCCCC2)S(C)(=O)=O)cc1C (centres undefined),.,.,.,.
COc1ccc2c(c1)nc(SCc1ccccc1)n2C,.,.,.,2.0
COc1cc(S(=O)(=O)NCc2ccncc2)ccc1Cl,.,.,40,.
O=C(N/C(=C/c1ccccc1)C(=O)N1CCCCCCC1)c1ccccc1,.,.,.,.
COc1ccc(Nc2ncnc3sc4c(c23)CCC4)cc1O,.,.,37,.
CCOC(=O)c1c(NC(=O)CN2CCCCCC2)sc2c1CCCCC2,.,.,.,.
COCCNC(=O)Cn1nc2c3ccccc3nc(C(C)(C)C)n2c1=O,.,.,.,.
O=C(Cn1nnc(-c2ccc(S(=O)(=O)N3CCCC3)cc2)n1)NCc1ccco1,.,.,42,.
O=c1[nH]c(=O)n(-c2ccccc2Cl)c(O)c1/C=C1\C=CC=N1,.,.,61,.
CCOC(=O)c1c(Cl)nc(Cl)c(Cl)c1Nc1cccc(F)c1,.,.,44,.
SMILES,GPR151 activ,MITF primary,TEAD-YAP block,FBW7 act
CNC(=O)Cn1nc(C(=O)O)c2ccccc2c1=O,.,.,.,.
O=C(c1nc2ccccc2s1)C1CCN(C(=O)Cn2cnc3ccccc3c2=O)CC1,.,.,.,.
O=C(O)c1ccc(Br)c(S(=O)(=O)N2CCCCCC2)c1,.,.,.,.
Nc1ccc(OCCOc2ccc(N)cc2)cc1,.,.,.,.
COc1ccc(C(=O)NC(=S)N2CCOCC2)cc1Br,.,.,.,.
O=C1CCCN1c1ccc(S(=O)(=O)Nc2ccc(F)c(Cl)c2)cc1,.,.,46,.
Cc1ccc(NS(=O)(=O)c2cc(C(=O)Nc3cccc(C(=O)O)c3)ccc2C)cc1,.,.,.,.
O=c1c2cc(Cl)ccc2nc2ccc(N3CCCC3)nn12,.,.,.,.
COC(=O)c1ccc(N2CCOCC2)c(NS(=O)(=O)c2ccc(OC)cc2)c1,.,.,58,.
COC(=O)c1cc(OC)c(OC)cc1NC(=S)N1CCCC1,.,.,.,.
COc1cc(Nc2nc(Nc3ccc(N4CCOCC4)cc3)c3ncn(C(C)C)c3n2)cc(OC)c1OC,.,.,33,.
CCN(CC)S(=O)(=O)c1ccc(N2CCN(c3ccccc3OC)CC2)c(N)c1,.,.,33,.
CCN(CC)C(=O)C1CCCN(c2nc(NCCOc3ccccc3)c3ncn(-c4ccsc4)c3n2)C1 (centres undefined),.,.,.,.
Cc1ccc(-c2c(C(=O)Nc3ccc(C)c(C)c3)oc(=O)c3ccccc23)cc1,.,.,.,.
CCOc1cc(C(=O)N2CCCC2)cc(Cl)c1OC,.,.,.,.
